Experimental data: the supplement of paper PMC8728848
The entries come from a sample that favours the strongest signals as a whole.

How the values were obtained:
Assay in all cases: glycan array binding signal (z-score within array); higher = stronger binding
Conditions in all cases: glycan notation: IUPAC condensed, linker removed
Fuc(a1-2)Gal(b1-4)Glc6S = biological target: Fuc(a1-2)Gal(b1-4)Glc6S
How it was run: (§1)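 Columns mapping to the same glycan were averaged after glycan names were converted to IUPAC-condensed notation. The data come from 3228 arrays in the Consortium for Functional Glycomics database, limited to those with an available protein sequence. Binding is reported as a within-array Z-score averaged across arrays of one protein sequence and across linkers.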

[1] = biological target: Fuc(a1-2)[Gal(a1-3)]Gal(b1-4)Glc
How it was run: as §1

[2] = biological target: Fuc(a1-2)[Gal(a1-3)]Gal(b1-4)GlcNAc(b1-2)Man(a1-3)[Fuc(a1-2)[Gal(a1-3)]Gal(b1-4)GlcNAc(b1-2)Man(a1-6)]Man(b1-4)GlcNAc(b1-4)GlcNAc
How it was run: as §1

[3] = biological target: Fuc(a1-2)[GalNAc(a1-3)]Gal
How it was run: as §1

[4] = biological target: Fuc(a1-2)[GalNAc(a1-3)]Gal(b1-4)Glc
How it was run: as §1

[5] = biological target: Fuc(a1-2)[GalNAc(a1-3)]Gal(b1-4)GlcNAc(b1-2)Man(a1-3)[Fuc(a1-2)[GalNAc(a1-3)]Gal(b1-4)GlcNAc(b1-2)Man(a1-6)]Man(b1-4)GlcNAc(b1-4)GlcNAc
How it was run: as §1

[6] = biological target: Fuc(a1-2)[GalNAc(a1-3)]Gal(b1-4)GlcNAc(b1-3)Gal(b1-4)GlcNAc
How it was run: as §1

[7] = biological target: Fuc(a1-2)[GalNAc(a1-3)]Gal(b1-4)GlcNAc(b1-3)Gal(b1-4)GlcNAc(b1-3)Gal(b1-4)GlcNAc
How it was run: as §1

[8] = biological target: Fuc(a1-3)[Gal(b1-4)]GlcNAc
How it was run: as §1

[9] = biological target: Fuc(a1-3)[GalNAc(b1-4)]GlcNAc
How it was run: as §1

[10] = biological target: Gal(b1-3)GalNAc(a1-3)[Fuc(a1-2)]Gal(b1-4)Glc
How it was run: as §1

[11] = biological target: Gal(b1-3)GalNAc(a1-3)[Fuc(a1-2)]Gal(b1-4)GlcNAc
How it was run: as §1

[12] = biological target: Gal(b1-3)GlcNAc(a1-6)Gal(b1-4)GlcNAc
How it was run: as §1

[13] = biological target: Gal(b1-3)GlcNAc(b1-3)Gal(b1-4)GlcNAc(b1-6)[Gal(b1-3)GlcNAc(b1-3)]Gal(b1-4)Glc
How it was run: as §1

[14] = biological target: Gal(b1-4)GalNAc(a1-3)[Fuc(a1-2)]Gal(b1-4)GlcNAc
How it was run: as §1

[15] = biological target: Gal(b1-4)GlcNAc(b1-2)Man(a1-3)[GlcNAc(b1-2)Man(a1-6)]Man(b1-4)GlcNAc(b1-4)GlcNAc
How it was run: as §1

[16] = biological target: Gal(b1-4)GlcNAc(b1-2)Man(a1-6)Man(b1-4)GlcNAc(b1-4)GlcNAc
How it was run: as §1

Gal4S(b1-4)GlcNAc = biological target: Gal4S(b1-4)GlcNAc
How it was run: as §1

Gal6S(b1-3)GlcNAc = biological target: Gal6S(b1-3)GlcNAc
How it was run: as §1

GlcA(b1-3)GlcNAc = biological target: GlcA(b1-3)GlcNAc
How it was run: as §1

[17] = biological target: GlcNAc(a1-4)Gal(b1-4)GlcNAc(b1-3)Gal(b1-4)Glc
How it was run: as §1

[18] = biological target: GlcNAc(b1-2)Man(a1-3)[GlcNAc(b1-4)][GlcNAc(b1-2)Man(a1-6)]Man(b1-4)GlcNAc(b1-4)GlcNAc
How it was run: as §1

[19] = biological target: GlcNAc(b1-2)[GlcNAc(b1-6)]Man(a1-6)[GlcNAc(b1-2)Man(a1-3)]Man(b1-4)GlcNAc(b1-4)GlcNAc
How it was run: as §1

[20] = biological target: GlcNAc(b1-2)[GlcNAc(b1-6)]Man(a1-6)[GlcNAc(b1-2)Man(a1-3)][GlcNAc(b1-4)]Man(b1-4)GlcNAc(b1-4)GlcNAc
How it was run: as §1

[21] = biological target: GlcNAc(b1-4)[GlcNAc(b1-6)]GalNAc
How it was run: as §1

Man(a1-2)Man(a1-3)Man = biological target: Man(a1-2)Man(a1-3)Man
How it was run: as §1

Man(a1-6)Man = biological target: Man(a1-6)Man
How it was run: as §1

Neu5Ac(a2-3)Gal = biological target: Neu5Ac(a2-3)Gal
How it was run: as §1

[22] = biological target: Neu5Ac(a2-3)Gal(b1-3)GalNAc
How it was run: as §1

[23] = biological target: Neu5Ac(a2-3)Gal(b1-3)[Neu5Ac(a2-3)Gal(b1-4)]GlcNAc
How it was run: as §1

[24] = biological target: Neu5Ac(a2-3)Gal(b1-4)GlcNAc(b1-3)Gal(b1-4)GlcNAc(b1-3)Gal(b1-4)GlcNAc
How it was run: as §1

[25] = biological target: Neu5Ac(a2-3)Gal6S(b1-4)GlcNAc
How it was run: as §1

[26] = biological target: Neu5Ac(a2-6)Gal(b1-3)GlcNAc(b1-3)[Gal(b1-4)GlcNAc(b1-6)]Gal(b1-4)Glc
How it was run: as §1

[27] = biological target: Neu5Ac(a2-6)Gal(b1-4)GlcNAc(b1-2)Man(a1-3)Man(b1-4)GlcNAc(b1-4)GlcNAc
How it was run: as §1

[28] = biological target: Neu5Ac(a2-6)Gal(b1-4)GlcNAc(b1-3)Gal(b1-4)GlcNAc
How it was run: as §1

B1: Gal 4 (Canis lupus) (protein)
chain: MAYVPAPGYQPTYNPTLPYNKPIPGGLSVGMSVYIQGITSEHMRRFCVNFVAGAHPGSDIAFHFNPRFDGWDKVVFNSHLGGKWGSEEKKRSMPFRKGTHFELVFMVLAEHYKVVVNGNPFYEFGHRLPLQLVTHLQVEGDVELQSINFIGGTQPLGQGPGHTQQQPSSLPTMEGPPVFNPPVPFRKRLQGGLTVRRTVIIKGFVPFTSKSFVINFMVESSGDLALHINPRLTEGLVVRNSCLNGSWGSEDRKLSYNPFIPGQFFDLSIRCGMDRFKVYANGQHLFDFSHRLLALQNVDMLEINGDVTLSYIQV
- glycan array binding signal (z-score) (Fuc(a1-2)Gal(b1-4)Glc6S): 0.071
- glycan array binding signal (z-score) [1]: 8.77
- glycan array binding signal (z-score) [2]: 2.77
- glycan array binding signal (z-score) [3]: -0.155
- glycan array binding signal (z-score) [4]: 5.95
- glycan array binding signal (z-score) [5]: 3.76
- glycan array binding signal (z-score) [6]: 7.32
- glycan array binding signal (z-score) [7]: 0.359
- glycan array binding signal (z-score) [8]: -0.151
- glycan array binding signal (z-score) [9]: -0.147
- glycan array binding signal (z-score) [10]: 11.1
- glycan array binding signal (z-score) [11]: 2.63
- glycan array binding signal (z-score) [12]: -0.137
- glycan array binding signal (z-score) [13]: -0.146
- glycan array binding signal (z-score) [14]: 3.3
- glycan array binding signal (z-score) [15]: -0.154
- glycan array binding signal (z-score) [16]: -0.156
- glycan array binding signal (z-score) (Gal4S(b1-4)GlcNAc): -0.144
- glycan array binding signal (z-score) (Gal6S(b1-3)GlcNAc): -0.135
- glycan array binding signal (z-score) (GlcA(b1-3)GlcNAc): 0.144
- glycan array binding signal (z-score) [17]: -0.147
- glycan array binding signal (z-score) [18]: -0.148
- glycan array binding signal (z-score) [19]: -0.148
- glycan array binding signal (z-score) [20]: -0.148
- glycan array binding signal (z-score) [21]: -0.147
- glycan array binding signal (z-score) (Man(a1-2)Man(a1-3)Man): -0.142
- glycan array binding signal (z-score) (Man(a1-6)Man): -0.148
- glycan array binding signal (z-score) (Neu5Ac(a2-3)Gal): -0.152
- glycan array binding signal (z-score) [22]: -0.145
- glycan array binding signal (z-score) [23]: -0.156
- glycan array binding signal (z-score) [24]: -0.153
- glycan array binding signal (z-score) [25]: -0.16
- glycan array binding signal (z-score) [26]: -0.151
- glycan array binding signal (z-score) [27]: -0.151
- glycan array binding signal (z-score) [28]: -0.151
